Source: PubChem
Shown are actives, neighbours in structure and some others; about 8.7% of the full set was active somewhere.
Pf growth 96h: P. falciparum growth inhibition at 96 hour, primary screen for plastid delayed-death inhibitors | P. falciparum luciferase reporter growth, 96 h | Potency, µM (titrated, usually from 28.7 µM), for inactives: top-dose activity change, negative = inhibition, hits mostly inhibitors | actives 6.9% (n = 320,000)
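Parasite growth measured via integrated firefly luciferase reporter in P. falciparum. Infected erythrocytes at 2% hematocrit, 0.05% parasitemia final were treated 96 hours at 37 C under 5% CO2, and luminescence was read.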
Pf growth 48h: inhibits P. falciparum growth in the first generation, 48 h. P. falciparum luciferase growth in erythrocytes, 48 h. Potency, µM (highest dose often 28.7 µM), inactives show at the highest dose activity change, negative = inhibition, actives largely listed as inhibitors. actives 5.9% (n = 310,000). AID 504832
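Erythrocytes infected with P. falciparum carrying an integrated firefly luciferase reporter (2% hematocrit, 0.1% parasitemia final) were exposed to compounds in RPMI 1640 with 0.5% Albumax at 37 C, 5% CO2. Growth inhibition was scored as reduced luminescence.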
VACV Venus inh: vaccinia inhibition (Venus reporter); Vaccinia virus Venus reporter expression, fluorescence; Potency, µM (doses to about 36.5 µM), without a hit: top-dose activity change, negative = inhibition, actives largely listed as inhibitors; actives 0.46% (n = 330,000); calls by dose curve; tested in A549 cells; further: nearly all actives have a fitted effect of over 30% in size
VACV mCherry inh: vaccinia inhibition (mCherry reporter). Vaccinia virus mCherry reporter infection, fluorescence. Potency, µM (highest dose often 36.5 µM), without a hit: at the top dose activity change, negative = inhibition, usual class: inhibitors. actives 0.63% (n = 310,000). AID 720579; calls by dose curve; tested in A549 cells; further: nearly all actives have a fitted effect of over 35% in size
AMA1 RON2 block: inhibitors of Plasmodium falciparum AMA1-RON2 interaction; AlphaScreen AMA1-biotinylated RON2 peptide binding; Potency, µM (series often up to 58.2 µM), for the others: at the highest dose activity change, negative = inhibition, actives largely listed as inhibitors; actives 0.2% (n = 360,000); AID 720542;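 further: 0% = vehicle wells and -100% = peptide control; nearly all actives have a fitted effect of over 45% in size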
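AMA1 (3D7) with his tag at 25 nM final met compounds first, then biotinylated RON2 peptide at 25 nM; detection used donor plus acceptor beads, 10 µg/mL apiece, read by AlphaScreen after 30 min at room temperature.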
* = called active by the depositor; i = inactive; ? = inconclusive; . = no result given; [ ] = another dose, or the depositor's remark. Unless noted, the call rests on the fitted dose curve; in most records, active means well fitted curve in the direction sought with a large enough effect; inconclusive means small, poorly fitted or top-dose-only effect, or another doubt; inactive means no such curve, though single readings can be large; an effect the other way counts as inactive or inconclusive. Unless noted, on the % scale 0 is the no-effect control and ±100 the full control effect; potency means the concentration at half of the fitted maximal effect.

SMILES | Pf growth 96h | Pf growth 48h | VACV Venus inh | VACV mCherry inh | AMA1 RON2 block
Cn1c(-c2ccc(-c3ccccc3)cc2)c[nH]c1=S | ? | 5.2µM* | ? | . | 48%
Cc1cc(NC(=O)CCl)nn1C | 10µM* | ? | ? | ? | -1%
COc1cccc(-c2nn(C)c3sc(C(=O)NCCc4cccc(C)c4)cc23)c1 | . | . | -29% | ? | .
O=C(NC1CCC(n2cc(C(=O)NC3CC3)nn2)CC1)C(=O)c1ccccc1 (stereo not given) | . | . | -8% | -12% | .
CCOC(=O)c1cc2c(C)n(-c3ccc(N(C)C)cc3)c(C)c2cc(C(=O)OCC)c1=O | 3.3µM* | ? | . | . | -8%
Cc1occc1C(=O)O/N=C(\N)c1ccccc1 | 12µM* | -26% | -6% | -9% | -3%
CN1CCN(C(=O)Nc2cccc(Cl)c2)c2cccnc21 | . | . | 1% | 0% | .
CC(C)C(=O)NCC1CCC2(CCN(Cc3ccc(-c4ccccc4Cl)o3)CC2)O1 (stereo not given) | . | . | -23% | -24% | .
CCOC(=O)N1CCN(C(=O)c2cc3c(s2)-c2ccccc2OC3)CC1 | 8.3µM* | 0% | -18% | -2% | 18%
CC(=O)Nc1sc2c(c1C#N)CCN(Cc1ccccc1)C2 | 32% | 34% | 0% | -14% | 0%
CCN(c1ccccc1)c1nc(N)nc(C#N)n1 | . | . | -9% | -19% | .
C=CCn1c(SCn2nnc3ccccc3c2=O)nc2scc(-c3cccs3)c2c1=O | 2.9µM* | 14% | -8% | -4% | 0%
CCOC(=O)c1ccc2c(c1)[n+](CC)c(C)n2-c1ccccc1 | ? | ? | -11% | -2% | 0%
COc1ccccc1NC(=S)NC1CCCCCCCCCCC1 | ? | 1.5µM* | . | . | 94%
Cc1ccc(S(=O)(=O)N2CCOCC2)cc1C(=O)OCC(=O)NC1CCCC(C)C1C (stereo not given) | ? | ? | . | . | 8%
CC(=O)/C=C/c1ccc2c(c1)S(=O)(=O)N(C1CCCC1)[C@H]2CC(C)=O | . | . | -8% | -6% | .
COc1cccc(C(=O)NCC2Cc3cccc(-c4nc(C)cnc4C)c3O2)c1OC (stereo not given) | . | . | 50% | 26% | .
CCOc1ccccc1NC(=S)NC1CCCCC1 | 0% | ? | -3% | -2% | -2%
O=c1[nH]c(=S)n(-c2ccc(Cl)cc2)c(O)c1C=Nc1ccc(N2CCOCC2)cc1 | ? | 3% | . | . | 56%
CCOc1ccc(C(=O)N[C@H](C(=O)Nc2ccc(OC)c(S(=O)(=O)N3CCOCC3)c2)C(C)C)cc1 | ? | ? | ? | -14% | -5%
COc1cc(OC)cc(C(=O)Oc2c(CN3CCOCC3)cc(Cl)c3cccnc23)c1 | 0.93µM* | 1.5µM* | ? | ? | 47%
CCC(C(=O)NCc1ccccc1OC)n1nc(C)n2c(cc3sccc32)c1=O (stereo not given) | . | . | -8% | -9% | .
Cc1c(C(=O)N2CCCCC2)oc2ccc(S(=O)(=O)N3CC(C)CC(C)C3)cc12 (stereo not given) | 12µM* | ? | ? | . | -9%
Cc1ccc(NC(=O)C(=O)c2c(-c3ccccc3)cc3ccccn23)cc1S(=O)(=O)N1CCOCC1 | . | 9.3µM* | . | . | -12%
CSc1ccc(C(=O)N2CCc3ccc(NC(=O)c4ccccn4)cc3C2)cc1 | 15µM* | ? | ? | -17% | 18%
SMILES | Pf growth 96h | Pf growth 48h | VACV Venus inh | VACV mCherry inh | AMA1 RON2 block
CCN1C(=O)[C@H]2[C@@H](c3ccc(-c4ccc(F)cc4)cc3)N[C@@](CC(C)C)(C(=O)OC)[C@H]2C1=O | 5.2µM* | 10µM* | -25% | ? | 31%
CN(C)S(=O)(=O)N1CCN(c2ccnc3cc(Cl)ccc23)CC1 | 0% | -19% | . | . | -7%
O=C(CSc1nc2ccccc2nc1N1CCCCC1)N1CCN(c2ccccc2)CC1 | 44% | ? | 7% | -3% | -22%
CCOc1ccccc1NC(=O)CCc1c(C)nc2c3cccnc3nn2c1C | . | . | -7% | -5% | .
COc1ccccc1N(C(=O)c1cncc(Br)c1)c1nc(-c2ccc(C)cc2)cs1 | 7.4µM* | ? | 3% | -15% | -14%
COc1cc(OC)cc(C(=O)N2CCCC(n3cc(C(=O)NCC(C)C)nn3)C2)c1 (stereo not given) | . | . | -4% | -10% | .
Cc1cccc(-n2nnnc2SCC(=O)NCC2(N3CCOCC3)CCCCC2)c1C | ? | 12µM* | . | . | 7%
Cc1ccc(C2c3[nH]c4ccccc4c3C[C@H]3C(=O)N(c4ccccc4C(=O)NCCN4CCOCC4)C(=O)N23)cc1 (stereo not given in full) | ? | 15µM* | 6% | -9% | -13%
CCO[C@H]1OC(C(=O)N2CCN(Cc3ccccc3)CC2)=C[C@@H](C)[C@@H]1CCCO | 0% | 4% | -5% | -17% | -3%
COc1ccc(C)c2sc(NC(=O)c3ccc(S(=O)(=O)N4CCOCC4)cc3)nc12 | . | . | -12% | -13% | .
Cc1ccc(C(=O)N/N=C/c2ccc(-c3ccc(Br)cc3[N+](=O)[O-])o2)o1 | ? | 9.3µM* | -7% | -14% | 45%
O=C(/C=C/c1ccc(S(=O)(=O)NCc2ccco2)cc1)N1CCN(c2ccccc2)CC1 | 3.7µM* | ? | -8% | -6% | -1%
Cc1ccc(OCC(=O)N2CCN(S(=O)(=O)c3ccccc3[N+](=O)[O-])CC2)cc1 | 30%[5.75 µM] | 9.3µM* | -10% | -21% | -1%
COC(=O)c1cc2sc(C)cc2n1CC(=O)Nc1ccc(C)c(C)c1 | . | . | -15% | -21% | .
OCCN(CC#CCn1c2ccccc2c2ccccc21)CCO | 10% | 6% | . | . | 13%
COc1ccc(-n2nnc3c(=O)n(Cc4cc(C)ccc4C)cnc32)cc1 | 5.2µM* | -19% | -11% | 0% | -3%
CCOc1ccc(C(C)NC(=S)NCc2ccc(Cl)cc2)cc1 (stereo not given) | 5.2µM* | ? | . | . | 4%
COc1ccccc1NC(=O)CSc1nc2ccccc2nc1N1CC(C)OC(C)C1 (stereo not given) | ? | ? | 0% | 20% | 2%
COc1ccccc1CC(=O)Nc1cc2oc3ccccc3c2cc1OC | ? | ? | -30% | ? | 1%
COC(=O)c1[nH]c2cc(OC)ccc2c1NC(=O)CCN1CCN(c2cccc(C)c2C)CC1 | -5% | 2.6µM* | ? | . | -1%
COCCCNC(=O)Cn1nc(-c2cccc(OC)c2)ccc1=O | 10µM* | 8% | . | . | 2%
Cc1cc(C)c(OCC(=O)N/N=C/c2ccc3c(c2)OCO3)c(C)c1 | 12µM* | 10% | -22% | ? | -13%
CCC(=O)Nc1ccc(CC)cc1-c1nc2ccccc2n(CC(=O)Nc2cccc(OC)c2)c1=O | . | . | -4% | -6% | .
